Laboratory results reported in PubChem BioAssay.
Several values for one entry are separate records, joined by “and”; a condition that tells them apart may be missing. Equal values may be shown once. The source holds several records for some structures; these can differ, active in one and inactive in another. Activity calls are given as the source filed them.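 The calls were made as follows, unless noted: active = thallium flux through the channel raised or lowered by more than 3 SD from vehicle-only wells, actives on both sides; inactive = the rest.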

How the values were obtained:
[1] = Wnt pathway potentiators raising nuclear beta-catenin – imaging, WNT3A-conditioned medium, mouse C2C12, NPC library, primary screen (AID 1117326; in the data active = nuclear beta-catenin stimulation mostly above about 4.2%, no sharp cut-off; inactive = mostly below about 10%); settings: stronger effect = higher value
[2] = stimulators of insulin release from INS-1E, primary screen, cell-based, 5 mM glucose, NPC library (AID 1117329;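 active = compound raises insulin release from rat beta cells at 5 mM glucose, no numeric limit stated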); settings: rat INS-1E insulin secretion, at 10 µM, stronger effect = higher value
[3] = growth inhibition of GSK3B-pretreated HCT116 cells – cell-based, CellTiter-Glo, 0.2 to 20 µM (AID 1117336;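 active = compounds lowering colon cancer cell viability after pretreatment blocking the GSK3B kinase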); settings: HCT116 viability after GSK3B inhibitor, at 20 µM, stronger effect = higher value
[4] = inhibition of endothelial tube formation, primary screen, imaging, VEGF stimulated, CD31 staining, tube area, NPC library (AID 1117340;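 active = compound that reduces growth-factor-driven endothelial tube area in a mixed cell culture, no cutoff stated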); settings: VEGF-stimulated ADSC/ECFC co-culture, at 10 µM, stronger effect = higher value
[5] = GLP1 release stimulators, primary, NCI-H716, NPC library (AID 1117341;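 active = compound raises GLP1 secretion from the human gut endocrine cells, with no numeric limit stated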); settings: NCI-H716 cells, at 10 µM, stronger effect = higher value
[6] = HCT116 colon cancer cell growth inhibition, primary screen, CellTiter-Glo luminescence, NPC library (AID 1117342;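 active = compounds that lower survival of HCT116 colon cancer cells in the luminescence readout, no numeric limit stated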); settings: at 20 µM (top of the series)
[7] = reduced SW480 viability measured with CellTiter-Glo, NPC library, primary (AID 1117343;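 active = compounds that lower viability of the colon cancer cells in the luminescence readout, with no numeric limit stated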); settings: CellTiter-Glo luminescence; at 20 µM (top of the series)
[8] = NPC library primary testing for decreased DLD-1 cell viability via CellTiter-Glo (AID 1117346;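 active = compounds that lower survival of DLD-1 colon cancer cells in the luminescence readout, no cutoff given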); settings: DLD-1 viability, CellTiter-Glo luminescence; at 20 µM (top of the series)
[9] = molecular target: 6-phosphogluconate dehydrogenase, decarboxylating (Homo sapiens) (UniProt P52209); test: inhibition of human phosphogluconate dehydrogenase – biochemical, recombinant enzyme, NADPH absorbance, primary screen (AID 1159550;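 active = at least 20% inhibition of 6-phosphogluconate dehydrogenase activity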); settings: recombinant 6PGD, NADPH absorbance 341 nm; at 10 µM; stronger effect = higher value
Sequence of 6-phosphogluconate dehydrogenase, decarboxylating (Homo sapiens) (P52209 whole entry, looked up): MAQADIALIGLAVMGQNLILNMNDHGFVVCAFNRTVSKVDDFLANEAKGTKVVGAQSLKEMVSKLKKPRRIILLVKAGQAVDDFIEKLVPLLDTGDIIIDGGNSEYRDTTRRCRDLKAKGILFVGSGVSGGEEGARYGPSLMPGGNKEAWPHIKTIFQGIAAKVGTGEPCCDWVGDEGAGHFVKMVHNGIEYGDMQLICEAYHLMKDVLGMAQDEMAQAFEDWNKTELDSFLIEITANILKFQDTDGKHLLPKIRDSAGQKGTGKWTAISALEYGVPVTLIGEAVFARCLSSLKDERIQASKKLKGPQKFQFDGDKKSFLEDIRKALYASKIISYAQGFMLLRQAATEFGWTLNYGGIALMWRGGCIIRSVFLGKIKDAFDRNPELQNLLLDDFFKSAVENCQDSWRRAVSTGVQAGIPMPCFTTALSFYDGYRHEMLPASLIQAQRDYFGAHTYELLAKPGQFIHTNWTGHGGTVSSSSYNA

[10] = modulation of C. elegans fzo-1 (AID 1259413; call rule not given here;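 also: fzo-1 mutant C. elegans worms in liquid wells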); settings: C. elegans fzo-1 modulator screen, mean read-out; stronger effect = higher value
[11] = EMT-state selective cytotoxicity in co-culture – imaging, PC-3E GFP, TEM4-18 mCherry, primary screen (AID 1345086;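 active = compounds killing one labelled cell type while sparing the other, by normalised counts and ratio limits, not self-fluorescent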;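 as to all read-outs here: cells exposed to compound for 72 h before imaging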;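 as to red/green cell ratio (normalised): normalised mesenchymal count divided by normalised epithelial count so high means epithelial killing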); settings: PC-3E GFP / TEM4-18 mCherry co-culture, imaging cell counts, at 1 µM; for red/green cell ratio (normalised): actives lie on both sides, counts scaled to control wells, 1 = unselective
[12] = viability loss with induced miR-34 in A549 – imaging, A549 dox-inducible miR-34, nuclei and caspase counts, primary screen (AID 1347080;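 active = compounds whose cell count with miR-34 switched on is under 0.7 times the count with it off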); settings: A549 miR-34 inducible, Hoechst nuclei count, 48 h
[13] = molecular target: NAD(+) hydrolase SARM1 (Homo sapiens) (UniProt Q6SZW1); test: blocking NAD cleavage by SARM1 SAM-TIR – cell lysate, NAD-Glo luminescence (AID 1508614;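 active = compound whose remaining NAD level is above about 45 nM, limit read from the data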;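 also: higher remaining NAD means stronger inhibition of SARM1 NADase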); settings: SAM-TIR HEK293T lysate NADase, at 1 µM, stronger effect = higher value
Sequence of NAD(+) hydrolase SARM1 (Homo sapiens) (Q6SZW1 whole entry, looked up, the tested form may be a part): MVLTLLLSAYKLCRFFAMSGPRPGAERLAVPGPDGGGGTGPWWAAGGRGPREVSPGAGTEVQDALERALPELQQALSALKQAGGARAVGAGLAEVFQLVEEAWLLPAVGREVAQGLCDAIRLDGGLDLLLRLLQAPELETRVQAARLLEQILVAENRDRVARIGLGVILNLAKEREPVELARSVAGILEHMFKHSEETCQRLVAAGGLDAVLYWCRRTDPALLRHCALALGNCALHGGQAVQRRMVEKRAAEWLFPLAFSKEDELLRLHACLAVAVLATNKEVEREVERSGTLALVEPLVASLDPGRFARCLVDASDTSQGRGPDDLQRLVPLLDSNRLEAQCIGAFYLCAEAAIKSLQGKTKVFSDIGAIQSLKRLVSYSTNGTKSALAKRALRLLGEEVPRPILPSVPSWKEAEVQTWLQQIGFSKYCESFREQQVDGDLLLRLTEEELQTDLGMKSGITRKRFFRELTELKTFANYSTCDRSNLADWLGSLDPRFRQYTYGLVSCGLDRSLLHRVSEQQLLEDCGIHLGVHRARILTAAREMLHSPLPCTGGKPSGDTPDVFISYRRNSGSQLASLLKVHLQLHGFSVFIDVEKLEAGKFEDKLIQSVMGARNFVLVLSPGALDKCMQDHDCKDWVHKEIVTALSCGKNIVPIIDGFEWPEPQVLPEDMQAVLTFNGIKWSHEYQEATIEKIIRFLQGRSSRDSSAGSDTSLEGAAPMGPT

[14] = molecular target: Mitogen-activated protein kinase 7 (Homo sapiens) (UniProt Q13164); test: Gal4-ERK5 driven luciferase induction – cell-based, HTS, primary screen (AID 1508626;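 active = luciferase signal above three times the same-plate solvent-only control wells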;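 also: luciferase driven by Gal4-ERK5 fusion binding five Gal4 sites before minimal TATA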); settings: HeLa Gal4-ERK5 transactivation, 18 h, at 5 µM, stronger effect = higher value
Sequence of Mitogen-activated protein kinase 7 (Homo sapiens) (Q13164 whole entry, looked up, the tested form may be a part): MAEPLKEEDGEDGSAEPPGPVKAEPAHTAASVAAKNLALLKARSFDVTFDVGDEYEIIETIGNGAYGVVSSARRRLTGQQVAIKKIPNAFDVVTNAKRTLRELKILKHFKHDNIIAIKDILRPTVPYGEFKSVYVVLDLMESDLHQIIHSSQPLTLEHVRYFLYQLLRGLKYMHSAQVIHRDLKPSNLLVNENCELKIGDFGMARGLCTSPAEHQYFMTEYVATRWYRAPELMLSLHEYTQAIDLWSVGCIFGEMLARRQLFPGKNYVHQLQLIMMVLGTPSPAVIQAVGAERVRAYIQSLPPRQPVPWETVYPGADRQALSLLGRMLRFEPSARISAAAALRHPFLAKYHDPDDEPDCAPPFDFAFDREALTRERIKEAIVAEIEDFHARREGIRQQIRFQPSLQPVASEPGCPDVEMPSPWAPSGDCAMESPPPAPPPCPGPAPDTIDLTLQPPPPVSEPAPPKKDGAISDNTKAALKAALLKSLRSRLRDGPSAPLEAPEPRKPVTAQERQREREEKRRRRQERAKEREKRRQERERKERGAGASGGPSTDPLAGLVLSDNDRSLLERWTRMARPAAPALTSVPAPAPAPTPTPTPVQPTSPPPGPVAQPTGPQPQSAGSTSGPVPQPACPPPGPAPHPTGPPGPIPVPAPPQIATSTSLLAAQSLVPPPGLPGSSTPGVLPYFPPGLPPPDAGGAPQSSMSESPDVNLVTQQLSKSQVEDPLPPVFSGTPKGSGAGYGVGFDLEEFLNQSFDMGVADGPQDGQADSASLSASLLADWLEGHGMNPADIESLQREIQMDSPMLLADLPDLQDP

[15] = test system: F380Y; test: BK channel mutant inhibitors and activators – cell-based, U2OS BacMam, thallium flux, beta subunits, selectivity assay, profiling panel (AID 1259406); settings: U2OS BacMam BK variants, at 30 µM;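 also: initial slope of Thallos dye fluorescence rise after thallium is added; log ratio against the mean of 0.3% DMSO vehicle wells on the same plate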
[16] = test system: F380Y/beta1; test: as above; settings: U2OS BacMam BK variants, at 30 µM
[17] = test system: F380Y/beta2Delta; test: as above; settings: U2OS BacMam BK variants, at 30 µM
[18] = MELAS cybrid and Rieske KO viability enhancers – cell-based, MELAS cybrids, Rieske KO mouse fibroblasts, CellTiter-Glo, primary screen (AID 1508586;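 active = mean z-score across replicates of 1.96 or higher in either the MELAS or the Rieske mutant cell line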;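 also: z relative to plate mean and SD of compound and empty wells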); settings: low glucose
[19] = measured here: epithelial PC-3E GFP cell survival
[20] = measured here: mesenchymal TEM4-18 mCherry cell survival
[21] = stronger effect = lower value, cell number ratio, induced over uninduced
[22] = measured here: relative caspase fold change +Dox/-Dox
[23] = measured here: total cells with miR-34 induction, stronger effect = lower value
[24] = measured here: total cells without miR-34 induction
[25] = MELAS cybrid survival, CellTiter-Glo 48 h, stronger effect = higher value
[26] = Rieske KO mouse fibroblast survival, CellTiter-Glo 72 h

## Nc1ncn([C@@H]2O[C@H](CO)[C@@H](O)[C@H]2O)c(=O)n1
[1]; at 10 µM
  nuclear beta-catenin stimulation: 21.7% (inactive)
[1]; stimulation, at 2 µM
  nuclear beta-catenin stimulation: 1.8%
[2]
  insulin secretion stimulation: 0.5% (inactive)
[3]
  viability decrease: 83.3% (active)
[4]
  tube area decrease: 66.1% (active)
[5]
  GLP1 secretion stimulation: -0.3% (inactive)
[6]
  inhibition of viability: 94.3% (active)
[7]
  viability decrease (inhibition): 113% (active)
[8]
  viability decrease (inhibition): 91% (active)
[9]
  inhibition: 4.17% (inactive)
[10]
  mean signal: 231 (inactive)
[11]
  red/green cell ratio (normalised): 0.99 (inactive)
[11]; [19]
  normalised cell number: 0.83
[11]; [20]
  normalised cell number: 0.82
[12]; [21]
  fold change: 0.885 (inactive) and 0.737 (inactive) and 0.556 (active)
[12]; [22]
  fold change: 3.44 and 3.26 and 2.98
[12]; [23]
  cell count: 1630 and 1960 and 3690
[12]; [24]
  cell count: 1840 and 2660 and 6640
[13]
  remaining NAD: 10 nM (inactive)
[14]
  luciferase signal: 60 AU (inactive)
[15]
  log fold change Tl+ flux: -0.0337 (inactive)
[16]
  log fold change Tl+ flux: -0.0139 (inactive)
[17]
  log fold change Tl+ flux: 0.0239 (inactive)

## NS(=O)(=O)c1cc2c(cc1Cl)NC=NS2(=O)=O
[1]; at 10 µM
  nuclear beta-catenin stimulation: -0.3% (inactive)
[1]; stimulation, at 2 µM
  nuclear beta-catenin stimulation: 3%
[2]
  insulin secretion stimulation: -0.7% (inactive)
[3]
  viability decrease: -4.3% (inactive)
[4]
  tube area decrease: 3.2% (inactive)
[5]
  GLP1 secretion stimulation: 1.5% (inactive)
[6]
  inhibition of viability: -1.55% (inactive)
[7]
  viability decrease (inhibition): 5.5% (inactive)
[8]
  viability decrease (inhibition): -6.2% (inactive)
[9]
  inhibition: 11.5% (inactive)
[10]
  mean signal: 245 (inactive)
[11]
  red/green cell ratio (normalised): 1.16 (inactive)
[11]; [19]
  normalised cell number: 0.39
[11]; [20]
  normalised cell number: 0.45
[18]; [25]
  z-score: -0.0786 (inactive) and 0.00114 (inactive)
[18]; [26]
  z-score: 0.72 and -0.309
[13]
  remaining NAD: 10 nM (inactive)
[14]
  luciferase signal: 52 AU (inactive)
[15]
  log fold change Tl+ flux: 0.0512 (inactive)
[16]
  log fold change Tl+ flux: 0.0165 (inactive)
[17]
  log fold change Tl+ flux: -0.00499 (inactive)

## NCc1ccc(S(N)(=O)=O)cc1
[1]; at 10 µM
  nuclear beta-catenin stimulation: 0.8% (inactive)
[1]; stimulation, at 2 µM
  nuclear beta-catenin stimulation: 0.2%
[2]
  insulin secretion stimulation: -0.5% (active)
[3]
  viability decrease: 1.95% (inactive)
[4]
  tube area decrease: 8.4% (inactive)
[5]
  GLP1 secretion stimulation: 1.9% (inactive)
[6]
  inhibition of viability: 7% (inactive)
[7]
  viability decrease (inhibition): 14.1% (inactive)
[8]
  viability decrease (inhibition): 13.8% (inactive)
[9]
  inhibition: -1.59% (inactive)
[10]
  mean signal: 250 (inactive)
[11]
  red/green cell ratio (normalised): 1 (inactive)
[11]; [19]
  normalised cell number: 0.74
[11]; [20]
  normalised cell number: 0.74
[12]; [21]
  fold change: 0.973 (inactive) and 0.954 (inactive) and 0.851 (inactive)
[12]; [22]
  fold change: 2.25 and 1.29 and 0.783
[12]; [23]
  cell count: 11100 and 8530 and 11400
[12]; [24]
  cell count: 11400 and 8940 and 13400
[18]; [25]
  z-score: 0.171 (inactive)
[18]; [26]
  z-score: -0.0568
[13]
  remaining NAD: 10 nM (inactive)
[14]
  luciferase signal: 92 AU (inactive)
[15]
  log fold change Tl+ flux: 0.0308 (inactive)
[16]
  log fold change Tl+ flux: 0.0173 (inactive)
[17]
  log fold change Tl+ flux: -0.0418 (inactive)

## Cc1ncc([N+](=O)[O-])n1CC(C)O (centres undefined)
[1]; at 10 µM
  nuclear beta-catenin stimulation: 3.5% (inactive)
[1]; stimulation, at 2 µM
  nuclear beta-catenin stimulation: 1.6%
[2]
  insulin secretion stimulation: -0.9% (inactive)
[3]
  viability decrease: -3.45% (inactive)
[4]
  tube area decrease: -13.6% (inactive)
[5]
  GLP1 secretion stimulation: 4.1% (inactive)
[6]
  inhibition of viability: -0.3% (inactive)
[7]
  viability decrease (inhibition): 5.3% (inactive)
[8]
  viability decrease (inhibition): -0.75% (inactive)
[9]
  inhibition: -1.51% (inactive)
[10]
  mean signal: 281 (inactive)
[11]
  red/green cell ratio (normalised): 0.83 (inactive)
[11]; [19]
  normalised cell number: 1.13
[11]; [20]
  normalised cell number: 0.94
[12]; [21]
  fold change: 0.961 (inactive) and 0.91 (inactive)
[12]; [22]
  fold change: 1.68 and 0.635 and 1.41
[12]; [23]
  cell count: 9430 and 9630 and 9650
[12]; [24]
  cell count: 9820 and 10000 and 10600
[18]; [25]
  z-score: -0.319 (inactive) and 0.295 (inactive) and -0.342 (inactive)
[18]; [26]
  z-score: 0.828 and -0.245 and -0.0796
[13]
  remaining NAD: 10 nM (inactive)
[14]
  luciferase signal: 40 AU (inactive)
[15]
  log fold change Tl+ flux: -0.058 (inactive)
[16]
  log fold change Tl+ flux: -0.0446 (inactive)
[17]
  log fold change Tl+ flux: -0.00369 (inactive)
